mHTT CaM bind: mHTT-calmodulin interaction abrogation | P42858 | AlphaScreen His-mHTT/GST-CaM binding, luminescence | inhibition, % at 15 µM | 3.6% of 190,000 active;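 also: 0% = both proteins with DMSO and 100% = one protein alone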
Pf apPOL block: Pf-apPOL DNA polymerase inhibition | Recombinant Pf-apPOL, molecular beacon fluorescence, 1.5 h | inhibition, % at 10 µM | 0.25% of 210,000 active | AID 1794808
Active calls of the source: *; · = not tested or not shown. The list is not random: actives were taken first. Their share in the collection is about 3.6%. Rule as the data show it: active = inhibition above about 50%; inactive = the rest.

SMILES | mHTT CaM bind | Pf apPOL block
Cc1ccc(N=Cc2cc3ccccc3[nH]c2=O)cc1 | 57* | -1
CCOc1ccc(NC(=O)C(C)Sc2nnc(C(c3ccccc3)c3ccccc3)n2C)cc1 (stereo not given) | 12 | 82*
Cc1cnc2c(c1)C(=O)CCC2 | · | 4
O=C(Nc1c2c(nn1-c1ccc(F)cc1)CSC2)c1ccc(Br)o1 | 58* | -11
CCN1CCN(C(=O)C2CCN(c3nc4ccc(-c5ccsc5)nc4s3)CC2)CC1 | 67* | 0
CCc1ccc(-n2[nH]c(=O)c(C=c3c(C)c(C#N)c4nc5ccccc5n4c3=O)c2O)cc1 | 57* | 6
O=C(NC1CCN(c2ccccc2C(=O)N2CCCC2)CC1)c1cccs1 | 3 | -3
O=C(c1cc(C(F)(F)F)cc(C(F)(F)F)c1)c1ccccc1C(=O)N1CCOCC1 | · | -2
CCN1CCN(C(=O)c2cnn(-c3ccc(Cl)c(Cl)c3)c2C(C)C)CC1 | 39 | -21
CC(C)(C)C(=O)Nc1nnc(C2CC(=O)N(c3ccccc3)C2)o1 (stereo not given) | 4 | -1
Cn1c(C(=O)NC2CC2)cc2c1CCN(Cc1ccc(F)cc1)C2 | 22 | -2
CCSc1ccccc1C(=O)Nc1cccc2ccc(OC)nc12 | -52 | -4
COc1cc(/C=C/C(=O)Nc2c3c(nn2-c2cccc(C)c2C)CSC3)cc(OC)c1OC | 35 | -4
O[C@H]1C[C@H](c2ccc(Cl)cc2)N(CC2CCCCC2)C[C@@H]1n1cc(C2CC2)nn1 | 80* | -9
Cc1ccc(S(=O)(=O)N2CC(c3nc(C)no3)C3(CCOCC3)C2)cc1 (stereo not given) | -1 | -7
CCC1=NN(C(=O)c2ccc(C)cc2)C(O)(c2ccc(Br)cc2)C1 (stereo not given) | 70* | 20
CCN(CC)CCC(c1ccc(OC)cc1)c1c(OC)cc(OC)c2c(C)cc(=O)oc12 (stereo not given) | 14 | -7
CN(C)C(CNC(=O)C1CCCCC1)c1ccsc1 (stereo not given) | -14 | 2
COc1ccccc1N1C(=N)S/C(=C\c2ccc(Br)c([N+](=O)[O-])c2)C1=O | 57* | -8
N#C/C(=C\c1cn[nH]c1-c1ccccc1)S(=O)(=O)c1ccc(Cl)cc1 | 89* | 12
COc1cc(CN2CCN(C/C=C/c3ccccc3)CC2)c([N+](=O)[O-])cc1OC | 82* | -9
COc1ccc(/C=C2\C(=O)NN(c3ccc(Cl)c(Cl)c3)C2=O)cc1 | 5 | -5
Cc1ccc2nc(NC(=O)CN3CCN(CC(=O)c4ccco4)CC3)sc2c1 | 12 | -3
N=C1S/C(=C\c2cc3c(cc2Br)OCO3)C(=O)N1c1ccc2c(c1)OCO2 | 6 | -5
O=C(CN1C(=O)/C(=C/c2ccc(C(F)(F)F)cc2)Sc2ccccc21)NCCN1CCCC1 | 84* | 3
SMILES | mHTT CaM bind | Pf apPOL block
COc1ccc(C2C=C(c3cccc(Br)c3)Nc3nnnn32)c(OC)c1 (stereo not given) | 47 | -5
CC(C)N1C(=O)C(C)(C(=O)Nc2ccc(F)c(Cl)c2)Oc2cccnc21 (stereo not given) | 100* | -5
COc1ccccc1Nc1cc(C(F)(F)F)nc2c(OC)ccc(OC)c12 | 69* | 6
CC(C)NC(=O)C1CCN(c2cc(N3CCCCC3)ncn2)CC1 | -5 | 0
O=C(c1ccc(C(F)(F)F)cc1)N1CCC(n2c(-c3ccoc3)nc3cccnc32)C1 (stereo not given) | 86* | 3
COc1cc(OC)c(NC(=O)CSc2nnc(-c3ccco3)c(-c3ccco3)n2)cc1Cl | 50 | 4
COc1ccc(-c2csc(Nc3ccc(S(N)(=O)=O)cc3)n2)cc1OC | 50* | -6
Cc1cccc(-c2noc(NC(=O)ON=Cc3c(Cl)cccc3Cl)n2)c1 | · | -4
C#CCOc1cc([N+](=O)[O-])ccc1N | 11 | 3
O=C(Nc1c2c(nn1-c1ccccc1)CSC2)c1ccco1 | 77* | -12
CN(C)CCn1cnc2cc([N+](=O)[O-])ccc21 | 6 | ·
CCc1ccc(C2CC(c3ccccc3OC)n3nc(N)nc3N2)cc1 (stereo not given) | 4 | 0
O=C(c1cccc([N+](=O)[O-])c1)N1CCOCC1 | 0 | -5
CCCOc1ccccc1/C=C1\C(=O)Nc2ccc(Br)cc21 | 97* | 5
Clc1ccccc1N1CCN(Cc2ccoc2)CC1 | 0 | -9
CCOc1ccc(CC(=O)NC(C)Cc2ccco2)cc1 (stereo not given) | -7 | -7
CCOc1ccc(C2NC(=O)c3c(sc4c3CCN(C)C4)N2)c(O)c1 (stereo not given) | 3 | -5
COc1ccc(-c2nc3cccnc3n2C2CCN(C(=O)Nc3cccc(F)c3)C2)cc1 (stereo not given) | 7 | -4
COc1cccc(CNc2ccc3c(c2)ncn3-c2ccccc2)c1OC | 48 | -1
COc1cccc(Nc2ccccc2C)c1 | 15 | -3
CCOC(=O)C1CCN(C(=O)c2cccc(C3CCCN(C(=O)NC(C)C)C3)c2)CC1 (stereo not given) | 6 | -1
O=[N+]([O-])c1cccc(Cl)c1N1CCN(c2ccc([N+](=O)[O-])c3cccnc23)CC1 | 7 | -5
CSc1nnc2c(n1)OC(c1cc3c(cc1Br)OCO3)Nc1ccccc1-2 (stereo not given) | 0 | 85*
CCc1ccc(NS(=O)(=O)c2ccc(OC)cc2)cc1 | -10 | -4
Clc1ccc(CN2CCc3nc(Nc4ccc5c(c4)OCCO5)ncc3C2)cc1 | 77* | -1
SMILES | mHTT CaM bind | Pf apPOL block
Cc1cc(C)c2c(c1)[nH]c1nnc(SCC(=O)NCc3ccccc3)nc12 | 8 | -4
CC1(C)c2ccccc2N(CC(N)=O)C12C=Cc1cc([N+](=O)[O-])ccc1O2 (stereo not given) | 85* | 4
O=c1oc2ccc(Cl)cc2cc1-c1nc2ccccc2[nH]1 | -4 | 0
O=C(NCc1ccncc1)C(=O)Nc1ccc(Cl)c(Cl)c1 | 5 | -3
C[C@H]1[C@@H](OC(=O)Oc2ccc([N+](=O)[O-])cc2)CC[C@@]23CCCN2C(=O)CCC[C@@H]13 | 10 | -9
COc1ccc(C2CC(C(F)(F)F)n3nc(C(=O)Nc4cccnc4)cc3N2)cc1 (stereo not given) | 14 | 55*
COc1cc(OC)c(NC(=O)c2cccnc2)cc1Cl | -2 | -5
CCC(C)NC(=O)C1CCN(c2ncccc2-c2nc(-c3ccc(C)cc3)no2)CC1 (stereo not given) | -9 | -6
Cc1ccccc1OCC1CNC(=O)O1 (stereo not given) | 1 | 10
COc1ccccc1OCC(=O)OCc1cc(-c2cccs2)on1 | -17 | -2
COc1ccccc1-c1nc(C2CCN(C(=O)c3cccc(F)c3)CC2)no1 | 13 | 0
CN1CCC2(CC1)C(C#N)=C(N)Oc1n[nH]c(-c3ccccc3)c12 | 6 | -4
COc1ncccc1C(=O)Nc1ccc2c(c1)CCC(=O)N2 | -1 | 3
Cn1c(CCNC(=O)C2CN(S(=O)(=O)C3CC3)CC23CCCCC3)nc2ccccc21 (stereo not given) | 18 | -9
Cc1ccc(C2=NC(=O)/C(=C\c3cc(O)c(O)c(Br)c3)S2)cc1 | 95* | 10
COc1ccc(CNc2ccccc2SC)cc1Br | -31 | 1
COc1ccccc1C(=O)N1CCCN(C2CCN(Cc3ccc(F)cc3)C2=O)CC1 (stereo not given) | 15 | -2
CC(=O)N(Cc1ccc2c(c1)OCO2)Cc1cc(-c2ccc(C)cc2C)on1 | 61* | -3
Cc1cccc(NC(=O)C2CC(=O)N(c3cccc(Cl)c3C)C2)c1C (stereo not given) | 2 | 0
